Hit rate of the full screen: of about 340,000 compounds, about 1,200 (0.35%) were called active.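 The calls were made as follows: active = potentiation over 3 SD above the plate norm (cut at about 30% in these data); inactive = the rest.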 For the sample, actives were picked, then their nearest neighbours and some compounds at random.

Chain of D(2) dopamine receptor (Homo sapiens) (P14416 whole entry, looked up): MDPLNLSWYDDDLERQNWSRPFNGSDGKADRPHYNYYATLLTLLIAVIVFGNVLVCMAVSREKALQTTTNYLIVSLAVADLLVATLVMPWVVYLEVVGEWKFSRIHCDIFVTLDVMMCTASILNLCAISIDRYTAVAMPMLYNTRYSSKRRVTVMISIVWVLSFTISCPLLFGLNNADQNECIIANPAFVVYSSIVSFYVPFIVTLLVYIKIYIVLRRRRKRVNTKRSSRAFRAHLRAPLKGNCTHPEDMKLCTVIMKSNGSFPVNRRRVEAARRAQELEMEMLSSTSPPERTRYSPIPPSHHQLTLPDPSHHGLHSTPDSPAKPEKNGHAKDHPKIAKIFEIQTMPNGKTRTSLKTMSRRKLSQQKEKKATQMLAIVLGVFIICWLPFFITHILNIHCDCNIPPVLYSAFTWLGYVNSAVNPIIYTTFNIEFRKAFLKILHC

For the assay, the target named is D(2) dopamine receptor (Homo sapiens) (UniProt P14416). Kind of assay: HTS Assay for Positive Allosteric Modulators of the Human D2 Dopamine Receptor: Primary Screen for Potentiators. Also: 0% is about no effect. The settings on record: HEK293 T-REx D2, calcium flux, EC20 dopamine potentiation; at 10 µM; stronger effect = higher value. In short, it runs like this:
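Potentiation of an EC20 dopamine calcium response is measured in a force-coupled, tetracycline-inducible Hek293 Trex D2 line. Compound-only kinetic reads over 180 s flag agonists before dopamine addition.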
On the technique in general: A change in cytosolic calcium serves as a functional read-out for many receptors and channels.
With `CCN1CCN(c2ccc(NC(=O)c3cnccn3)cc2)CC1`, the potentiation was -0.266% (inactive).
Turning to `Cc1cc(F)ccc1NS(=O)(=O)c1ccc(-n2cccn2)cc1`, the potentiation was -0.96% (inactive).
Turning to `CN1C/C(=C/c2cccs2)C(=O)/C(=C\c2cccs2)C1`, the potentiation is 41.9% (active).
For `CCOC(=O)c1oc2ccc(S(=O)(=O)n3nc(-c4ccccc4OC)cc3N)cc2c1C`, the potentiation is -0.8% (inactive).
`O=C(CCS(=O)(=O)c1ccccc1)N(Cc1cccnc1)c1nc2c(F)cccc2s1`: the potentiation was -2.05% (inactive).
On to `CCOc1ccc(NC(=S)N2CCCCCC2)cc1`, for which the potentiation was 30.1% (active).
Next, `COc1ccc(Cn2ccnc2SCC(=O)Nc2ccc3c(c2)OCO3)cc1`: 1.53% (inactive); `CCOc1ccccc1C1CC(c2ccccc2)Nc2nc(N)nn21` (configuration not stated): 14.5% (inactive).
Next, `COc1ccc(NC(C)=O)cc1NC(=O)CN1CCN(c2ccc(F)cc2)CC1`: -0.119% (inactive).
Regarding `COc1ccccc1NC(=O)c1oc2ccccc2c1NC(=O)C(C)C`, the potentiation is -4.17% (inactive).
Next, `CC(=O)NS(=O)(=O)c1ccc(NC(=S)NC(=O)C(C)(C)C)cc1`: 33.2% (active); `Cc1cccc(N2CCN(C(=O)CN(C)S(=O)(=O)c3ccc4c(c3)CCC(=O)N4)CC2)c1C`: -3.34% (inactive).
As to `O=C(CCNC(=O)c1ccc(Br)cc1)NCCCc1ccccc1`, the potentiation is 33% (active).
On to `O=C(Nc1nnc(C2CC(=O)N(c3ccc(Cl)cc3)C2)s1)c1ccco1` (configuration not stated), for which the potentiation is -13.1% (inactive).
Turning to `COc1ccccc1N1CCN(C(=O)c2cc(-c3ccc(Cl)c(Cl)c3)on2)CC1`, the potentiation was 69.4% (active).
The value for `CCN1CCN(C(c2ccc(C)cc2)c2c(O)cc(C)n(Cc3ccco3)c2=O)CC1` (configuration not stated) was 6.89% (inactive); that for `CCN(c1ccccc1)S(=O)(=O)c1cc(C(=O)NCc2ccccn2)ccc1C` was -2.26% (inactive); that for `CCN(CC)S(=O)(=O)c1ccc2c(c1)N(CC(=O)NCc1ccccc1)C(=O)CS2` was -1.87% (inactive).
For the molecule `Cc1nc2ccccc2n1CC(=O)N/N=C/c1cccs1`, the potentiation is 0.665% (inactive).
In the case of `Cc1cc(C)nc(SC(C)C(=O)N/N=C/c2cccs2)n1` (configuration not stated), the potentiation was 12.3% (inactive).
With `COc1cc(Cl)ccc1Nc1ncc(C(=O)N2CCN(c3ccccc3OC)CC2)c2ccccc12`, the potentiation is -3.04% (inactive).
Take `CCc1ccc(CNC(=O)c2ccc(CS(=O)c3ccc(Br)cc3)o2)cc1` (configuration not stated): the potentiation was 3.07% (inactive).
In the case of `CCc1ccc(NC(=O)c2nn(-c3ccc(C)cc3)c(=O)n(C)c2=O)cc1`, the potentiation is 11.1% (inactive).
Take `CCOc1ccc(NC(=O)CC2C(=O)N(c3cccc(OC)c3)C(=O)N2C2CCCCC2)cc1` (configuration not stated): the potentiation is 2.76% (inactive).
As to `COc1ccccc1N1CCN(c2ncnc3onc(-c4ccc(F)cc4)c23)CC1`, the potentiation is -4.24% (inactive).
Consider `CCOC(=O)c1c(C)nc(-c2ccccc2)nc1NC(=O)C(C)C`, for which the potentiation is 32.3% (active).
Take `COc1cccc(CNC(=O)c2ccc3c(Cl)c4c(nc3c2)CCCC4)c1`: the potentiation is -3.62% (inactive).
Turning to `COc1ccc(C(=O)OCC(=O)N2CC(=O)Nc3ccccc32)cc1Br`, the potentiation was -9.38% (inactive).
`CC(c1ccccc1)n1c(NCCCn2ccnc2)nc2c1c(=O)[nH]c(=O)n2C` (configuration not stated): the potentiation was -8.07% (inactive).
Turning to `Cc1cccc(NC(c2cccc(F)c2)c2ccc3ccc(C)nc3c2O)n1` (configuration not stated), the potentiation is 0.98% (inactive).
Regarding `Cc1cc(C)cc(-n2c(SCC(=O)NCC3CCCO3)nc3c([nH]c4ccccc43)c2=O)c1` (configuration not stated), the potentiation is -6.86% (inactive).
Regarding `COc1cc(CNC(=O)c2cc3n(n2)CCCN(Cc2cccc(F)c2)C3=O)cc(OC)c1OC`, the potentiation was 7.44% (inactive).
For the molecule `O=C(COC(=O)c1ccc(O)cc1O)NNC(=O)c1cccs1`, the potentiation was -6.83% (inactive).
The value for `CCOc1ccc(NC(=S)N2CCC(N(C)CC3CCCO3)CC2)cc1` (configuration not stated) was -4.46% (inactive).
`Cc1ccc(-c2cn(S(=O)(=O)c3cccc([N+](=O)[O-])c3)nc2N)cc1`: the potentiation is 30.3% (active).
Next, `C[N+](C)(C)CCNC(=O)c1c(O)c2c([nH]c1=O)CCCC2`: 13.8% (inactive); `Cc1ccc(NC(=O)Cc2ccc(NC(=O)N3CCCCc4ccccc43)cc2)cc1`: -2.54% (inactive); `O=C(NCc1cccc(Cl)c1)C1CCC(=O)N(C2CC2)C1` (configuration not stated): -9.09% (inactive).
As to `CC(C)c1ccc(C(=O)NCCCc2ccccc2)cc1`, the potentiation was -14.7% (inactive).
Consider `CCOC(=O)c1ccccc1NC(=O)CCc1c(C)nc2c(c1C)c(=O)n(C)c(=O)n2C`, for which the potentiation was -0.581% (inactive).
The value for `COC(=O)c1ccc(OC)c(Cn2c(=O)n(Cc3ccccc3)c(=O)c3c2c2cc(OC)ccc2n3C)c1` was -2.94% (inactive); that for `Cc1ccc(SCC2=NNC(=O)C2)cc1` was 31.9% (active); that for `Cc1cc(C)n2nc(SCC(N)=O)nc2n1` was 16.2% (inactive).
`COc1ccc(CNC(=O)COC(=O)/C=C/c2ccc(S(=O)(=O)N3CCOCC3)cc2)cc1`: the potentiation is 33.3% (active).
In the case of `CCOc1ccc(CNCc2c(C(=O)O)c(C)n(Cc3cccc(OC)c3)c2C)cc1OC`, the potentiation was -3.84% (inactive).
Turning to `Cc1c(NC(=O)Nc2ccccc2Cl)sc(=S)n1C`, the potentiation is 37% (active).
With `O=C(Nc1ccc(S(=O)(=O)N2CCCCCC2)cc1)c1c(F)cccc1F`, the potentiation was 2.54% (inactive).
`COc1ccc(S(=O)(=O)N2CCC(C(=O)NCc3ccco3)CC2)cc1C`: the potentiation is 6.74% (inactive).
For `Cc1ccc(NC(=O)c2nc(S(=O)(=O)Cc3cccc(C)c3)ncc2Cl)cc1`, the potentiation is -4.73% (inactive).
With `CC1=CC(C)(C)NC(=S)N1NC(=O)c1ccccc1Cl`, the potentiation was 35.1% (active).
On to `CCc1cc2c(=O)n(-c3ccccc3)c(SCC(=O)O)nc2s1`, for which the potentiation was -3.23% (inactive).
`C=CCn1cc(-c2cccc(C(F)(F)F)c2)cc(C#N)c1=O`: the potentiation is -3% (inactive).
With `COc1ccccc1NC(=O)CSC1=Nc2ccccc2C2=NC(CC(=O)NCc3cccs3)C(=O)N12` (configuration not stated), the potentiation was -7.55% (inactive).
`Cc1ccc(NC(=O)c2oc3ccccc3c2NC(=O)Cc2cccs2)cc1`: the potentiation is -10% (inactive).
Take `CCOc1ccc(CCNC(=O)c2csc3c2CCCCC3)cc1`: the potentiation was -0.665% (inactive).
Next, `Cc1cn(C)c(CC(=O)NCc2ccccc2)c1C(=O)O`: 5.5% (inactive).
Consider `COc1ccc(S(=O)(=O)c2cn(C)c3cc(N4CCCCC4)c(F)cc3c2=O)cc1`, for which the potentiation was -4.51% (inactive).
`Cc1cccc(OCCC(=O)Nc2cc(S(=O)(=O)N3CCCCC3)ccc2N2CCOCC2)c1`: the potentiation was 38.1% (active).
`CCCCOc1ccc(CN2C(=O)C(=O)c3cc(Br)cc(C)c32)cc1OC`: the potentiation was 21.8% (inactive).
As to `CCOC(=O)c1ccc(NC(=O)c2csc3c2CCCCC3)cc1`, the potentiation is 1.32% (inactive).
Turning to `O=C(COc1ccc(Cl)cc1)N1CCN(S(=O)(=O)c2ccc(Cl)cc2)CC1`, the potentiation is -3.15% (inactive).
Take `Cc1cccc(N2CCN(S(=O)(=O)c3ccc4[nH]c5c(c4c3)CCCCC5)CC2)c1C`: the potentiation is 2.56% (inactive).
Take `COc1ccccc1N1CCN(c2ccc(=O)n(CC(=O)NCc3ccc(OC(C)C)cc3)n2)CC1`: the potentiation is -2.29% (inactive).
Regarding `NC(=O)CSc1nc2c(oc3ccccc32)c(=O)n1Cc1ccccc1`, the potentiation was 4.88% (inactive).
Next, `CN(C(=O)CSc1nnc(Nc2ccccc2)s1)C1CCS(=O)(=O)C1` (configuration not stated): -2.37% (inactive); `CCOC(=O)N1CCC(NC(=O)CCc2ccccc2)CC1`: -4.2% (inactive); `Clc1ccc(CSc2nncn3c2cc2occc23)cc1`: 0.301% (inactive).
In the case of `CCCCNC(=O)c1cc(-c2ccc(Cl)c(Cl)c2)on1`, the potentiation is -3.44% (inactive).
With `CC1CCN(c2nc3c(c(=O)[nH]c(=O)n3C)n2CCCc2ccccc2)CC1`, the potentiation is 45% (active).
The value for `CC(C)c1ccc(NC(=O)NC2CCCCC2)cc1` was 4% (inactive).
The value for `COc1ccc(-n2ccn(CC(=O)Nc3ccc(C)c(C)c3)c(=O)c2=O)cc1OC` was 6.27% (inactive); that for `Nc1ncc(S(=O)(=O)Nc2ccc(OC(F)(F)F)cc2)cn1` was -3.21% (inactive).

The values above are taken from PubChem BioAssay AID485347 (National Center for Advancing Translational Sciences (NCATS), 2010).
